The source of these data is PubChem BioAssay.

This assay is described as follows: small-molecule microarray binders of probe aWnt5a, primary screen, biochemical, biotinylated probe, 635/667 nm fluorescence (AID 1113).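 Further: score merges 667 nm fluorescence intensity with signal-to-noise per printed feature.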 As to conditions: higher = more signal.
Compound `CO[C@H]1O[C@H](CO)[C@@H](OC(=O)Nc2ccc3c(c2)OCO3)[C@H](OC(=O)Nc2ccc3c(c2)OCO3)[C@@H]1OC(=O)Nc1ccc2c(c1)OCO2` returned a composite z-score of 0.0618. In the case of `CCOC(=O)C[C@H]1[C@H](OC(=O)c2ccccc2-c2ccccc2)[C@@H](NC(=O)c2ccc3ccccc3c2)c2cc(OCCCO)ccc2N1C(=O)c1ccccc1` it was -0.0981; in that of `CC(C)[Si]1(C(C)C)OCc2cc(-c3ccc(-c4ccc(Cl)c(Cl)c4)o3)nc(-c3ccccc3)c21`, -0.16; in that of `COc1ccc([C@H]2OC[C@@H]3C[C@H](Cc4ccccc4)C(=O)N32)cc1`, 0.188. Compound `COC(=O)C(CC#Cc1ccc2c(c1)[C@]1(C(=O)N2)[C@H](c2ccc(O)cc2)N2[C@H](c3ccccc3)[C@H](c3ccccc3)OC(=O)[C@H]2[C@@H]1C(=O)NC[C@H](O)c1ccccc1)C(=O)OC` showed a composite z-score of -0.0606. `CC(=O)N1CC2(CC2)CC1c1ccccc1` (stereo not given): the composite z-score stood at 1.19. Consider `COc1ccc([Si](C)(C)[C@@H]2[C@@H](CC(=O)N3CCC[C@H]3CO)O[C@]3(C(=O)N(Cc4cccc(N5C(=O)COc6ccccc65)c4)c4ccccc43)[C@H]2C)cc1`, for which the composite z-score stood at 0.0215. Compound `O=c1cccc(-c2ccc([N+](=O)[O-])cc2)o1` came in with a composite z-score of 0.0775. `N[C@@H](Cc1ccccc1)C(=O)NCc1cn(Cc2ccccc2)nn1` returned a composite z-score of -0.119. Take `O=C1C2C=CC(C(O)c3cccc(O)c3)N(Nc3ccc([N+](=O)[O-])cc3)C2C(=O)N1c1ccccc1` (stereo not given): the composite z-score is -0.0462. To `CC(C)c1ccc(NN2C(C(O)c3ccc(F)cc3)C=CC3C(=O)N(c4ccccc4)C(=O)C32)cc1` (stereo not given) belongs 0.105. For `C=CC[C@@H](OC(=O)Nc1ccc(SC)cc1)c1ccc(O)c(F)c1`, the composite z-score is -0.0991.

With `COc1cc2c(cc1O)C(C1CC1)N(C)CC2` (stereo not given), the composite z-score was -0.0101.

`O=C1CS(=O)(=O)C(c2cccc([N+](=O)[O-])c2)N1c1ccccc1` (stereo not given) came in with a composite z-score of 0.157. As for `COC(=O)[C@@H]1N=C(c2ccc(OCCCO)cc2)O[C@@H]1c1ccccc1`, the composite z-score is -0.152. Consider `O=C1NC(=O)C2C1C=CC(C(O)c1ccco1)N2Nc1ccc(Cl)cc1Cl` (stereo not given), for which the composite z-score is -0.152.

The compound `COc1ccc([Si](C)(C)[C@@H]2[C@@H](CCO)O[C@]3(C(=O)N(Cc4cccc(NC(=O)[C@H](C)O)c4)c4ccccc43)[C@H]2C)cc1` returned a composite z-score of 0.0998. In the case of `CCCN1C(=O)[C@]2(Cc3ccccc31)N=C(c1ccc(OCCCO)cc1)O[C@@H]2c1ccccc1` it was 0.0427; in that of `CN(C)C(=O)[C@@]1(Cc2ccccc2)N=C(c2ccc(OCCCO)cc2)O[C@H]1c1ccccc1`, 0.217; in that of `COCCOC(=O)N1C(=O)[C@@]2(c3cc(C#CC4(O)CCCCCC4)ccc31)[C@H](c1ccc(O)cc1)N1[C@H](c3ccccc3)[C@H](c3ccccc3)OC(=O)[C@H]1[C@@H]2C(=O)N1CCN(c2ncccn2)CC1`, 0.0375. `COc1ccc(CCNC(=O)[C@@]2(Cc3ccccc3I)c3ccccc3C(=O)N(C3CCCCC3)[C@H]2c2ccc(CO)cc2)cc1` displayed a composite z-score of -0.0721. As to `CCOC(=O)C=Cc1cccc(C)c1O`, the composite z-score is -0.1.

Regarding `C=CCC(OC(C)=O)[C@@H]1[C@@H](N(Cc2ccc(-c3cccc(C(F)(F)F)c3)o2)C(=O)Cc2ccc(OC)cc2)c2cc(OCCCO)ccc2N1C(=O)c1ccc(-c2ccccc2)cc1` (stereo not given in full), the composite z-score was determined as 0.0079. Compound `O=C1[C@H]2C=C(I)[C@H](C[C@@H]2OCCOCCO)[C@@]12CO2` returned a composite z-score of -0.26.

Turning to `C#Cc1cc2ccccc2oc1=O`, the composite z-score is -0.187. In the case of `O=C(Cc1ccccc1)[C@H]1C2C=CCCC(c3ccccc3)=C2CN1Cc1ccccc1` (stereo not given in full) it was -0.0566. For the compound `O=C1O[C@@H](c2ccccc2)[C@@H](c2ccccc2)N2[C@@H](c3ccc(OCCO)cc3)[C@]3(C(=O)Nc4ccc(C#CC5=CCCCC5)cc43)[C@@H](C(=O)NC[C@H](O)c3ccccc3)[C@H]12`, the composite z-score was -0.042. As for `COc1cc2c(cc1O)C(C1CC1)N(Cc1cccc(OC(F)(F)F)c1)CC2` (stereo not given), the composite z-score was -0.062.

With `[N-]=[N+]=NCc1ccccc1[C@@H]1OC(c2ccc(OCCCO)cc2)=N[C@]1(CCS(=O)(=O)c1ccccc1)C(=O)O`, the composite z-score came out at 0.0487. To `[N-]=[N+]=NCc1ccccc1[C@H]1OC(c2ccc(OCCCO)cc2)=N[C@@]1(Cc1ccccc1N=[N+]=[N-])C(=O)NCC(O)CO` (stereo not given in full) belongs 0.112.

The compound `COCCOC(=O)N1C(=O)[C@@]2(c3ccccc31)[C@H](C(=O)NC[C@H](O)c1ccccc1)[C@H]1C(=O)O[C@H](c3ccccc3)[C@H](c3ccccc3)N1[C@@H]2c1ccc(O)cc1` displayed a composite z-score of -0.0072. Turning to `O=C1OCCC/C=C\[C@H]2OC34C=CCN(c5ccc6ccccc6c5)C(=O)[C@H]3N(CCO)C(=O)[C@@H]4C12` (stereo not given in full), the composite z-score is -0.154. Compound `CCOC(=O)C[C@H]1[C@H](OC(=O)Cc2ccc3c(c2)OCO3)[C@@H](NC(=O)c2ccc3ccccc3n2)c2cc(OCCCO)ccc2N1C(=O)c1ccc2ccccc2n1` registered a composite z-score of -0.0512. To `CC[C@@H]1C=C(C(=O)O)[C@H](c2ccccc2)N1S(=O)(=O)c1ccc(C)cc1` belongs -0.113; to `CC(C)N1C(=O)C[C@@](C(=O)O)(c2ccc([N+](=O)[O-])cc2)[C@H]1c1ccc(CO)cc1`, -0.118.
